Source: PubChem BioAssay
GLP-1R inv ag: inverse agonists of human GLP-1 receptor; AID 624417; actives 1.6% (n = 410,000); Potency, µM (series often up to 38.3 µM), most hits filed as inhibitors; HEK293 GLP-1R CRE-luciferase, luminescence, 24 h; GLP-1R form is constitutively active; P43220; also: nearly all actives have a fitted effect of over 55% in size
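Inverse agonism was detected as reduced cAMP-driven luciferase luminescence after 24 h compound treatment. The cells were HEK293 clones expressing constitutively active human GLP-1R with the reporter. Reporter-only and GPR119 cell lines served as counterscreen controls.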
GLP1R cytotox: cytotoxicity counter-screen for GLP-1 receptor inverse agonists. HEK293 cAMP-luciferase reporter cells, luminescence, 24 h. Potency, µM (doses to about 38.3 µM), usual class: inhibitors. actives 0.13% (n = 410,000);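 also: loss of luciferase light is scored as toxicity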
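Quantitative HTS format, 1536 wells, 200 cells/uL seeded. Compounds: 23 nL, 24 h, 37 °C. Detection: luciferase reagent, luminescence at 12 min RT; decreased signal taken as cytotoxic.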
TRPML1 ag: activates the human TRPML1 channel. actives 0.12% (n = 410,000). Q9GZU1. TRPML1-expressing cells, Ca2+ dye fluorescence, FDSS. activation, % (concentration not given with the values). AID 624414; in the data active = activation above about 50%; inconclusive = mostly about 30% to 49%
Target sequence (Q9GZU1 whole entry, looked up): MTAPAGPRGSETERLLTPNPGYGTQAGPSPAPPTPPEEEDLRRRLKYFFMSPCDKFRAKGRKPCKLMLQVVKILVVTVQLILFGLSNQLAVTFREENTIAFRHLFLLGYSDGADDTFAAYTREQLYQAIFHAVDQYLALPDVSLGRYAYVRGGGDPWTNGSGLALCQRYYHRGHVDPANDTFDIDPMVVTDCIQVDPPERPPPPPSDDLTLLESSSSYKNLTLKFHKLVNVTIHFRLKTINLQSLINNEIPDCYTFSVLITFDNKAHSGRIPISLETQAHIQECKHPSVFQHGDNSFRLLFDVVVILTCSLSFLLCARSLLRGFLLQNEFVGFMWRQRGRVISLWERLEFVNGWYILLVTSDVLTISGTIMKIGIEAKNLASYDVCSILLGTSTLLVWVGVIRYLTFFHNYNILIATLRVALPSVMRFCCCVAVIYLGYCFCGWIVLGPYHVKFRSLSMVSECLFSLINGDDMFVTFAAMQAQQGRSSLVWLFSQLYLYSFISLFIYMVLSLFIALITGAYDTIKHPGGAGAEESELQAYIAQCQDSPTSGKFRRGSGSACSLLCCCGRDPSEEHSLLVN
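Kinetic FDSS Ca2+ read in Tet-induced TRPML1-DL cells (ABD Ca8 dye plus quencher, 45-90 min RT loading): baseline, then compound, then 110 s agonist window; EC80 agonist 54-4 at 4uM final added afterwards for a 110 s antagonist window.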
GLP1R ag: agonists of human GLP-1 receptor; P43220; AID 624172; HEK293 GLP-1R CRE-luciferase, luminescence, 4-6 h; cells express a hypersensitive GLP-1R form; actives 0.007% (n = 380,000); Potency, µM (top dose mostly 45.6 µM), actives largely listed as activators
TRPML1 blocker: inhibitors of human TRPML1 channel. Q9GZU1. TRPML1-inducible cells, Ca2+ dye fluorescence, FDSS; hits give low values; inhibition of EC80 agonist-evoked calcium signal. activity change, negative = inhibition, % (concentration not given with the values). actives 0.02% (n = 390,000). AID 624415; in the data active = activity change below about -50%; inconclusive = between about -30% and that limit;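 also: stimulus is agonist 54-4 at its EC80 concentration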
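Calcium fluorescence in TRPML1-DL cells induced overnight with Tet: a 110 s read after compound pin addition, then a 110 s antagonist read after challenge with 54-4 at 4 uM final (EC80).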
Each line names hits and unclear results; the compound was inactive in the other large screens. Most compounds without a hit are left out; they make up all but 1.8% or so of the library. Unless noted, calls follow the shape of the dose curve; as a rule, active = well fitted curve in the direction sought with a large enough effect; inconclusive = small, poorly fitted or top-dose-only effect, or another doubt; inactive = no such curve, though single readings can be large; an effect the other way counts as inactive or inconclusive.

O=c1c2ccccc2cnn1Cc1ccc(Cl)c(Cl)c1	GLP-1R inv ag 10µM
COc1cccc(CN(C)C(=O)C(Cc2ccccc2)NC(=O)c2ccccc2)c1OC (configuration not stated)	GLP-1R inv ag 8.91µM
CCN(CC)CCNC(=O)c1c(O)c2cccc3c2n(c1=O)CCC3	GLP-1R inv ag 4.5µM, GLP1R cytotox inconclusive
CCNc1nc(-c2sc(NC(=O)C(C)(C)C)nc2C)c(-n2cc(-c3ccccc3)nn2)s1	GLP-1R inv ag 10µM, GLP1R cytotox inconclusive (no result: TRPML1 blocker)
COc1ccc2c(CNC3CCC(C)CC3)c(C(=O)O)n(Cc3ccc(F)cc3)c2c1 (configuration not stated)	none
CC(=O)N/N=C(\C)c1cccc(C(F)(F)F)c1	none
COc1ccc2nc(C)cc(NCc3cccc(C(F)(F)F)c3)c2c1	GLP-1R inv ag 2.82µM, GLP1R cytotox inconclusive
CC(C)(C)NC(=O)C(c1cccc2ccccc12)n1c(=O)c(-c2cc3ccccc3[nH]2)nc2ccccc21 (configuration not stated)	GLP-1R inv ag 6.3µM (no result: TRPML1 ag, GLP1R ag, TRPML1 blocker)
Cc1cccc(C(=O)Oc2ccc(/C=N/NC(=O)c3cc(O)cc(O)c3)cc2)c1	GLP-1R inv ag 10µM
O=C(c1cccc(-c2ccco2)c1)N1CCCC(N2CCN(c3ccc(F)cc3)CC2)C1 (configuration not stated)	GLP-1R inv ag 10µM
CC1CCN(C(=O)Cn2cc(SCC(=O)NCc3ccc(F)cc3)c3ccccc32)CC1	GLP-1R inv ag inconclusive (no result: GLP1R ag)
CCc1ccc(NC(=O)Cn2c(-c3cncs3)nc3ccccc32)cc1	none (no result: GLP1R ag)
O=C(NCCc1ccc(Cl)cc1)c1cc(-c2ccc(Cl)cc2)n[nH]1	none (no result: GLP1R ag)
CC1CCN(S(=O)(=O)c2ccc3c(c2)N(CC(=O)N(C)Cc2ccccc2)C(=O)CO3)CC1	GLP-1R inv ag inconclusive (no result: GLP1R ag)
CC1CN(Cc2ccccc2)C(=O)N(c2ccccc2)C1=O (configuration not stated)	none
CCCN(C(=O)Nc1cn(CC(C)C)c(=O)c2ccccc12)c1ccc(F)cc1	GLP-1R inv ag inconclusive
C[C@@H]1C(SC2Cn3cnc[n+]3C2)=C(C(=O)[O-])N2C(=O)[C@H]([C@@H](C)O)[C@@H]12 (some centres not stated)	none (no result: GLP-1R inv ag, GLP1R cytotox, TRPML1 ag, TRPML1 blocker)
CCN(CC)CCN(C(=O)c1ccc2c(c1)OCCO2)c1nc2cc(C)cc(C)c2s1	GLP-1R inv ag 11.2µM
Cc1ccc2nc3c(cc2c1)CN(Cc1ccco1)C(=NCC1CCCO1)S3 (configuration not stated)	GLP-1R inv ag 2.2µM
O=[N+]([O-])c1cccc(NNS(=O)(=O)c2ccccc2F)c1	GLP-1R inv ag 6.3µM
C[C@H](NC(=O)c1nc[nH]c1C(=O)N[C@@H](Cc1ccccc1)C(=O)OC(C)(C)C)C(=O)OC(C)(C)C	GLP-1R inv ag inconclusive
CCOC(=O)c1cc2c(ccn2C)n1CC(=O)N(Cc1ccccc1)c1ccccc1	GLP-1R inv ag 12.6µM
NC(N)=N/N=C/c1ccc(OS(=O)(=O)c2ccccc2)cc1	GLP-1R inv ag 6.3µM, GLP1R cytotox inconclusive
O=[N+]([O-])c1ccc(/C=C/C2=NN(c3ccccc3)C(c3ccco3)C2)cc1 (configuration not stated)	TRPML1 ag 60
O=C(NCc1ccccc1CN1CCCC1)c1ccc(S(=O)(=O)Nc2ccccc2)cc1	GLP-1R inv ag 13µM
Cc1ccc(S(=O)(=O)NC2c3cccc4cccc(c34)C2Sc2nncn2C)cc1 (configuration not stated)	none
COc1ccc(N/N=C(\C#N)C(=N)SCc2ccccc2)cc1	GLP-1R inv ag 0.28µM, GLP1R cytotox inconclusive
CC1(C)C2CCC1(C)C(OC(=O)c1ccccc1C(=O)O)C2 (configuration not stated)	GLP-1R inv ag inconclusive
C[C@@H]1CN([C@H](C)CO)C(=O)c2cc(NC(=O)Nc3ccc(C(F)(F)F)cc3)ccc2O[C@H]1CN(C)S(=O)(=O)c1ccc(Cl)cc1	GLP-1R inv ag 3.2µM
CCN1CCN(Cc2c(O)ccc3c(C)c(-c4ccc(OC)cc4)c(=O)oc23)CC1	none (no result: GLP1R ag)
O=C(NCCCCCCNC(=O)OCc1ccccc1)OCc1ccccc1	none
O=C(CCN1C(=O)c2ccccc2Sc2ncccc21)Nc1ccc(F)cc1	none (no result: GLP1R ag)
COCCNC(=S)N/N=C(\C)c1ccc(Cl)s1	GLP-1R inv ag 2.2µM, GLP1R cytotox 2.8µM
CCCCN(CCC(=O)O)c1ccc(/C=C/c2ccnc3ccccc23)cc1	TRPML1 ag 99 (no result: GLP-1R inv ag, GLP1R cytotox, GLP1R ag, TRPML1 blocker)
O=C(c1ccoc1)N1CCCC(N2CCN(c3ccc(F)cc3)CC2)C1 (configuration not stated)	none
COCCNC(=S)N/N=C(\C)c1ccc(Cl)c(Cl)c1	GLP-1R inv ag inconclusive
O=C(Nc1ccc2c(c1)OCO2)c1cc(C2CCCCN2C(=O)CCCc2ccccc2)on1 (configuration not stated)	GLP-1R inv ag 8.9µM (no result: TRPML1 blocker)
CC(C)(C)c1ccc2c(c1)OC(C(=O)N/N=C\c1ccc[nH]1)CO2 (configuration not stated)	GLP-1R inv ag inconclusive
COc1ccc(-c2nsc3c(N4CCCCC4C)ncnc23)cc1 (configuration not stated)	GLP-1R inv ag 0.282µM
COc1ccc2[nH]c(C)c(C(=O)CN(C)CC(OC)OC)c2c1	none (no result: GLP-1R inv ag, GLP1R cytotox, GLP1R ag, TRPML1 blocker)
CC(C)NC(=O)c1ccc(CSCc2ccccc2Cl)o1	GLP-1R inv ag 8.9µM
COc1ccc(-c2cc(C(C)=O)c(C)n2CCC(=O)Nc2cccc(C)c2C)cc1	none (no result: GLP1R ag)
CCCc1c(C(=O)N/N=C/C(C)=C/c2ccccc2)nnn1-c1nonc1N	none
COc1ccc(N2CCN(C(CNC(=O)C(=O)NCCC3=CCCCC3)c3ccco3)CC2)cc1 (configuration not stated)	GLP-1R inv ag 10µM, GLP1R cytotox inconclusive
CCCNC(=O)c1ccc2nc(-c3ccccc3)c(-c3ccccc3)nc2c1	GLP-1R inv ag 3.5µM
CCCCOc1ccc(C(=O)Nc2ccc(-c3cc4ccccc4oc3=O)cc2)cc1	none (no result: GLP1R ag)
CC(c1nc2ccccc2n1Cc1ccccc1)N1CCCCC1 (configuration not stated)	GLP-1R inv ag 1.3µM, GLP1R cytotox inconclusive
CCOC(=O)c1c(C)[nH]c(CCC(=O)Nc2c(C)cccc2CC)c1C	none (no result: GLP1R ag)
O=C(N=Nc1c(O)[nH]c2ccccc12)Nc1ccccc1	none
CCOC(=O)c1cnc(-n2nc(C)cc2C)nc1Nc1ccc(OC)cc1	GLP1R cytotox inconclusive
O=C(OCCN1C(=O)c2cccc3c(N4CCOCC4)ccc(c23)C1=O)c1ccccc1Cl	GLP-1R inv ag inconclusive, TRPML1 ag inconclusive
Cc1cccc(N2C(=O)CC(Sc3nc(C)c4c(n3)CCCC4)C2=O)c1 (configuration not stated)	GLP1R cytotox 5µM
CC(C)c1ccccc1NC(=O)c1cccc(NC(=O)c2ccccc2)c1	GLP-1R inv ag 10µM
CN1CCc2c(sc3c2C(=O)NC(c2ccco2)N3)C1 (configuration not stated)	none
CCN(c1ccc(NS(=O)(=O)c2cc(Cl)ccc2Cl)cc1)C(C)C	GLP-1R inv ag 11µM
